Experimental data from PubChem BioAssay.
Active and inactive are the calls of the source.

Experiments:
[1] = biological target: Albumin (Bos taurus) (UniProt P02769); assay: bovine serum albumin binders on microarray, profiling panel, artefact control for SMM control protein annotation, biochemical, small-molecule microarray, Alexa647 label, 635/667 nm fluorescence (AID 1118); conditions: BSA-A647 binding, fluorescence 635 nm, higher = more signal;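 also: score merges 667 nm emission intensity and signal-to-noise per printed compound spot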
Chain of Albumin (Bos taurus) (P02769 whole entry, looked up): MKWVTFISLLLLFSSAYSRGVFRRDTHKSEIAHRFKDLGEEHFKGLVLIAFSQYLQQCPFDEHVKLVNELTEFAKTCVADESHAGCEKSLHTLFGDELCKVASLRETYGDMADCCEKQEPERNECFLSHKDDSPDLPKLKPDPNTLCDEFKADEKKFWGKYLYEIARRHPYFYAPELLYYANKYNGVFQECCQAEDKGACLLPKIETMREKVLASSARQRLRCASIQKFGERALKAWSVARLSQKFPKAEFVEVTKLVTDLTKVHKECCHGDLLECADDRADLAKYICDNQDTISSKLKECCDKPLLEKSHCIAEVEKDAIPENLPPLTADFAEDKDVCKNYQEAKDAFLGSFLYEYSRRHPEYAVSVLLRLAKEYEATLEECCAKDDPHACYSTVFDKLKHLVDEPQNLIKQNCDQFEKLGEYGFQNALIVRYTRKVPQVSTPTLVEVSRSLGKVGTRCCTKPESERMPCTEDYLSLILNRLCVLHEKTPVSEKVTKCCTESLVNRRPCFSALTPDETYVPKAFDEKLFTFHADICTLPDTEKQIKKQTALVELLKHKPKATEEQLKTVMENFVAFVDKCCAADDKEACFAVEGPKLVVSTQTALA

[2] = small-molecule microarray binders of probe aXIP, primary screen, biochemical, NeuroSMM set, 635/667 nm fluorescence (AID 1119); conditions: higher = more signal, called active from +8 up or from −8 down;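 also: probe is the protein aXip251-270 applied at 1 µg/mL to compound-printed slides; binding of probe to printed compounds measured as 667 nm fluorescence plus signal to noise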
[3] = small-molecule binders of probe aNOTCH3, primary screen, biochemical, small-molecule microarray, 635/667 nm fluorescence (AID 1120); conditions: higher = more signal;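 also: probe is a biotin-tagged antibody raised against NOTCH3 rather than NOTCH3 protein; score merges spot fluorescence near 667 nm with spot signal to noise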
[4] = small-molecule binders of probe aNOTCH2, primary screen, biochemical, small-molecule microarray, 635/667 nm fluorescence (AID 1121); conditions: higher = more signal;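 also: score merges feature fluorescence read at 667 nm with its signal to noise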
[5] = biological target: Carbonic anhydrase 2 (Homo sapiens) (UniProt P00918); assay: CAII small-molecule binders, profiling panel, biochemical, small-molecule microarray, Alexa647-labelled CAII (AID 1122); conditions: CAII-A647 binding fluorescence, higher = more signal
[6] = COS7 lysate on small-molecule microarray, probe aHis, 635 nm (AID 1123); conditions: COS7 cell lysate, fluorescence, higher = more signal;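 also: z-score combines 667nm fluorescence intensity with signal-to-noise per printed compound spot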
[7] = compound binding in COS7 lysate, probe aLAP1, primary screen, cell lysate, small-molecule microarray (AID 1124); conditions: probe aLAP1, fluorescence, higher = more signal;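 also: lysate comes from COS7 cells expressing LAP1 and is applied at 0.3 µg/mL; score merges spot fluorescence near 667 nm with signal-to-noise over triplicate slides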
[8] = system: Sam68 (KHDRBS1); assay: Sam68 small-molecule binders, primary screen, biochemical, small-molecule microarray, 635 nm fluorescence (AID 1125); conditions: small-molecule microarray binding, higher = more signal;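 also: score merges 667 nm channel intensity with signal to noise over triplicate slides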
[9] = system: Chordin-like protein 2 (CHRDL2); assay: CHRDL2 small-molecule binders, primary screen, biochemical, small-molecule microarray, 635 nm fluorescence (AID 1126); conditions: small-molecule microarray binding, fluorescence 635 nm; higher = more signal;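 also: printed compound slides probed with Chrdl2 protein at 4 µg/mL for 1 h at 4 C; score merges 667 nm emission intensity with signal to noise over three replicate slides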
[10] = biological target: Concanavalin-A (Canavalia ensiformis) (UniProt P02866); assay: ConA small-molecule binders, primary screen, artefact control for SMM control protein annotation, biochemical, small-molecule microarray, Alexa647 label, 635 nm (AID 1127); conditions: ConA-A647 binding fluorescence, higher = more signal;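 also: z combines 667 nm emission intensity with signal-to-noise across three replicate slides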
Chain of Concanavalin-A (Canavalia ensiformis) (P02866 whole entry, looked up): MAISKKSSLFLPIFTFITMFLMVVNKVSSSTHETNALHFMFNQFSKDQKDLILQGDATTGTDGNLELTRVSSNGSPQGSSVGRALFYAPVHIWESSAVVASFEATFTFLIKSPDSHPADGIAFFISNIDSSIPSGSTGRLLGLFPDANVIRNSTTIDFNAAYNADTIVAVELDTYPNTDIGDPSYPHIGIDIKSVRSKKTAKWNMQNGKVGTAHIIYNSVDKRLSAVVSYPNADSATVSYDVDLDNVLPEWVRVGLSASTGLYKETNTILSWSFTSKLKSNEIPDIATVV

| Compound | composite z-score [1] | composite Z-score [2] | composite z-score [3] | composite z-score [4] | composite z-score [5] | composite z-score [6] | composite z-score [7] | composite z-score [8] | composite z-score [9] | composite z-score [10] |
| --- | --- | --- | --- | --- | --- | --- | --- | --- | --- | --- |
| COc1ccc([Si](C)(C)[C@H]2[C@H](CCn3cc(CCO)nn3)O[C@@]3(C(=O)N(Cc4ccc(N5CCOC5=O)cc4)c4ccccc43)[C@@H]2C)cc1 | 0.535 | 0.533 (inactive) | -0.0126 | -0.112 | 0.458 | 1.94 | 0.622 | 1.23 | 0.21 | 0.702 |
| CCCC[C@H]1OB(O)C[C@H]2C1=C(C)C[C@H]1C(=O)N(Cc3ccccc3)C(=O)[C@H]12 | 0.067 | 0.252 (inactive) | -0.0613 | -0.126 | 0.38 | 0.257 | -0.361 | 0.663 | 0.472 | 0.546 |
| CCOC(=O)C[C@H]1[C@H](OC(=O)c2ccc(-c3ccccc3)cc2)[C@@H](NC(=O)Cc2ccc(OC)cc2)c2cc(OCCCO)ccc2N1C(=O)c1ccc2ccccc2n1 | 0.647 | -1.15 (inactive) | 0.0408 | -0.0288 | 0.19 | 1.24 | 0.561 | 0.891 | -0.62 | 0.762 |
| COCCOC(=O)N1C(=O)[C@@]2(c3cc(C#CC4=CCCCC4)ccc31)[C@H](C(=O)NC[C@H](O)c1ccccc1)[C@H]1C(=O)O[C@H](c3ccccc3)[C@H](c3ccccc3)N1[C@@H]2c1ccc(O)cc1 | 0.112 | 0.0886 (inactive) | 0.184 | 0.103 | 0.521 | 0.824 | 0.992 | 1.29 | 1.12 | 1 |
| COC(=O)C(CC#Cc1ccc2c(c1)[C@]1(C(=O)N2)[C@H](c2ccc(OCCO)cc2)N2[C@H](c3ccccc3)[C@H](c3ccccc3)OC(=O)[C@H]2[C@@H]1C(=O)NC[C@H](O)c1ccccc1)C(=O)OC | 0.819 | 0.0996 (inactive) | 0.0556 | -0.115 | 0.497 | 1.97 | -0.131 | 1.29 | -0.28 | 1.14 |
| COCCOC(=O)N1C(=O)[C@@]2(c3cc(C#CCNC(N)=O)ccc31)[C@H](c1ccc(O)cc1)N1[C@H](c3ccccc3)[C@H](c3ccccc3)OC(=O)[C@H]1[C@@H]2C(=O)Nc1nc2ccccc2s1 | 0.0631 | -0.162 (inactive) | 0.111 | -0.0432 | 0.266 | 1.17 | 0.243 | 0.942 | 0.554 | 1.09 |
| C=C(COC)C(=O)CC[C@@H](OC(=O)c1cccnc1)c1ccc(CO)o1 | 0.158 | 0.509 (inactive) | -0.0362 | -0.157 | 0.481 | 0.387 | 0.823 | 0.532 | 0.739 | 0.341 |
| C[C@H]1NC(=O)[C@H](Cc2ccccc2)NC(=O)[C@@]23C(=O)N[C@@H](Cc4ccccc4)C2[C@H](C)[C@@]2(C)O[C@H]2C3/C=C/C/C=C\CNC1=O (stereo not given in full) | -1.45 | 0.572 (inactive) | -0.15 | -0.118 | -0.0479 | -1.21 | 0.0584 | -1.69 | 0.417 | -1.44 |
| COCCOC(=O)N1C(=O)[C@@]2(c3cc(C#CCCO)ccc31)[C@H](c1ccc(O)cc1)N1[C@H](c3ccccc3)[C@H](c3ccccc3)OC(=O)[C@H]1[C@@H]2C(N)=O | 0.136 | 0.257 (inactive) | -0.0967 | -0.0956 | 0.738 | 0.831 | 1.73 | 0.761 | -0.552 | 0.59 |
| CC1=C2[C@@H](CCc3ccccc3)OB(O)C[C@@H]2n2c(=O)n(-c3ccccc3)c(=O)n2C1 | 0.201 | 0.131 (inactive) | 0.199 | -0.11 | 0.478 | 0.224 | 0.0327 | 0.617 | 0.469 | 1 |
| COc1ccc(C(O)C2C=CC3C(=O)N(C)C(=O)C3N2Nc2ccccc2)cc1OCc1ccccc1 (stereo not given) | 0.878 | 0.0582 (inactive) | -0.0714 | -0.0128 | 0.754 | 1.67 | -0.142 | 1.28 | -0.0441 | 0.949 |
| COCCOC(=O)N1C(=O)[C@@]2(c3cc(C#CCC(C(=O)OC)C(=O)OC)ccc31)[C@H](c1ccccc1OCCO)N1[C@H](c3ccccc3)[C@H](c3ccccc3)OC(=O)[C@H]1[C@@H]2C(=O)N1CCc2cc(OC)c(OC)cc2C1 | 0.534 | 0.405 (inactive) | 0.134 | -0.16 | 0.45 | 0.833 | 0.211 | 1.29 | 0.787 | 1.16 |
| COCCOC(=O)N1C(=O)[C@@]2(c3cc(C#CCC(C(=O)OC)C(=O)OC)ccc31)[C@H](c1ccccc1OCCO)N1[C@H](c3ccccc3)[C@H](c3ccccc3)OC(=O)[C@H]1[C@@H]2C(N)=O | 0.101 | -0.167 (inactive) | 0.173 | -0.0357 | 0.503 | 2.03 | 1.5 | 1.25 | 0.237 | 1.07 |
| COCCOC(=O)N1C(=O)[C@@]2(c3cc(C#CCCO)ccc31)[C@H](C(=O)NC[C@H](O)c1ccccc1)[C@H]1C(=O)O[C@H](c3ccccc3)[C@H](c3ccccc3)N1[C@@H]2c1ccc(O)cc1 | 0.508 | -0.302 (inactive) | -0.0362 | -0.115 | 0.568 | 0.813 | 0.16 | 0.053 | -0.496 | 1.09 |
| C=CC[C@@]1(C(=O)O)N=C(c2ccc(OCCCO)cc2)O[C@@H]1c1ccccc1N=[N+]=[N-] | 0.851 | 0.544 (inactive) | 0.169 | 0.0828 | 0.513 | 2.03 | 0.906 | 1.09 | 0.52 | 0.247 |
